Inconclusive results are not listed. Activity calls are given as the source filed them. Calls come from the whole dose curve; as a rule, active = well fitted inhibition curve with a large enough effect; inconclusive = small, poorly fitted or top-dose-only effect; inactive = flat fitted curve, though single readings scatter.
Target: Dual specificity tyrosine-phosphorylation-regulated kinase 1A (Homo sapiens) (UniProt Q13627)
Assay: Confirmation Assay for Inhibitors of Dyrk1a (Kinase-Glo Assay): KU probe
Details: Kinase-Glo ATP luminescence
Description: NIH Molecular Libraries Probe Production Centers Network [MLPCN] NIH Chemical Genomics Center [NCGC] MLSCN Grant: 1R03MH084827-01 PI Name: Tom Misteli NCGC Assay Overview: The CMGC group of protein kinases which includes CDK-like kinases (Clk) and Dyks are essential kinases found in all eukaryotes. Clks have been implicated to play a role in the regulation of alternative splicing; while Dyrks, in particular over expression of Dyrk1A, has been linked to diseases as Down syndrome (DS; OMIM 190685) and Alzheimer disease (AD; OMIM 104300). Among the members of the CMGC group, the Clks and the Dyrks are very closely related therefore to determine validity and selectivity of an active compound observed in the CLK4 qHTS screen (AID:1770), a bioluminescent counter-screen against Dyrk1A was developed. […]
NCGC Assay Protocol Summary: Two uL/well of substrate solution (8uM Dyrktide, 2uM ATP, 25mM Tris-HCl pH 7.5, 10mM MgCl2 , 0.5mM EGTA, 5mM cystein, 0.01% Triton X-100 final concentration) was dispensed into 1536-well assay plates (Greiner, solid white, medium-binding plates) with Aurora Discovery BioRAPTR Flying Reagent Dispenser (FRD, Beckton-Dickenson). […] The plates were spun for 30 seconds (1000 rpm) and incubated at ambient temperature for 2 minutes followed by a luminescence read using Perkin Elmer ViewLux plate reader at 3 seconds exposure time and 2x binning.

Q: Cc1cc(CNc2ccnc(-c3ccc4c(c3)OCO4)n2)cnc1F was tested. Which Potency did it give?
A: Its Potency is 18.4 µM (active).
